Results published in PubChem BioAssay AID720706 (Broad Institute, 2013).
“And” between values parts separate entries of the source, which are not always exact repeats. Equal entries are not always repeated. Hit rate of the full screen: of about 350,000 compounds, about 5,500 (1.6%) were called active.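 The calls were made as follows: active = significant combined selectivity score with lowered wild-type GFP, culture density cut under 30%, mutant RFP and density less affected; inactive = any of these conditions unmet.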 For the sample, actives were picked, then their nearest neighbours and some compounds at random.

Assay: reduced GFP signal of wild-type E. coli, primary screen, bacterial rRNA inhibitor project, GFP/RFP fluorescence, OD600, single point (AID 720706)
Conditions: E. coli WT GFP vs humanized-ribosome RFP mutants, 24 h; GFP signal change (wild-type ribosome): stronger effect = lower value, DMSO median 0, no signal -100; OD600 change: measured here: OD600 growth, DMSO median 0, no signal -100; RFP signal change: measured here: RFP humanized mutant strains, DMSO median 0, no signal -100, concentration not given here

Row | Compound | GFP signal change (wild-type ribosome) | OD600 change | RFP signal change
1 | Cc1ccc(C)c(NC(=O)c2ccc3nccnc3c2)c1 | 4.03% (inactive) | 7.77% | -0.371%
2 | Cc1nn(-c2ccccc2)c(C)c1/C=N/NC(=O)CSc1nc2ccccc2c(=O)n1-c1ccccc1 | 14.9% (inactive) | 17.7% | -2.02%
3 | O=C(NNC(=O)C1C2CCC(C2)C1C(=O)O)c1ccc(Cl)cc1 (centres undefined) | 1.61% (inactive) | 3.63% | -0.52%
4 | COc1ccc(CN(C)C[C@@H]2OCCCC[C@H](C)Oc3ccc(NS(=O)(=O)c4cccs4)cc3C(=O)N([C@H](C)CO)C[C@@H]2C)cc1 | 1.91% (inactive) | -7.75% | 1.8%
5 | Cc1ccc(S(=O)(=O)N(C)C[C@@H]2OCCCC[C@@H](C)Oc3ccc(NC(=O)C4CCCCC4)cc3C(=O)N([C@H](C)CO)C[C@H]2C)cc1 | -2.75% (inactive) | -2.24% | 1.84%
6 | Cc1ccccc1OS(=O)(=O)c1cccc([N+](=O)[O-])c1 | -22.9% (active) | -15.1% | -4.54%
7 | COc1ccc(C(=O)NC2CCN(C(=O)Nc3ccc(F)cc3)CC2)cc1 | 3.88% (inactive) | 11.7% | -0.144%
8 | O=C(N[C@@H](Cc1ccccc1)C(=O)OCc1ccccc1)c1nc[nH]c1C(=O)NC1CCNCC1 | -20.9% (active) | -8.38% | -3.23%
9 | COc1cccc(Nc2nc(N)c([N+](=O)[O-])c(NCc3ccco3)n2)c1 | -45.5% (active) | -19.5% | -12.3%
10 | COc1ccc2c3c([nH]c2c1)[C@@H](CO)N(Cc1ccccc1OC)CC31CCN(C)CC1 | -0.945% (inactive) | 0.435% | 0.881%
11 | O=C(Nc1cc(F)ccc1F)N1CC(=O)N2[C@H](CO)[C@@H](c3ccc(-c4cccnc4)cc3)[C@@H]2C1 | -12% (inactive) | -3.71% | -3.33%
12 | CCCNC(=O)N1CC2(C1)[C@H](c1ccccc1)[C@@H](CO)N2C(=O)C1CC1 | 2.01% (inactive) | 4.92% | -0.981%
13 | Cc1cc(-c2ccc(C)c(S(=O)(=O)NCCCN(Cc3ccccc3)C(C)C)c2)on1 | -6% (inactive) | -18.2% | 1.25%
14 | COc1cc(Cl)ccc1OCc1cc(C(=O)N(C)CCc2c(C)n[nH]c2C)no1 | -23.6% (active) | -18.4% | 4.51%
15 | O=C(N/N=C/c1ccccn1)c1cccc(NC(=O)c2ccc(Cl)cc2)c1 | -12.4% (inactive) | -9.16% | -2.65%
16 | CCn1c(SCC(=O)Nc2cc(C)c(Cl)cc2OC)nnc1-c1ccco1 | -38.4% (inactive) | -53.5% | -9.88%
17 | O=C(c1ccncc1)N1CC(=O)N2[C@H](CO)[C@H](c3ccc(-c4ccccc4F)cc3)[C@@H]2C1 | 3.75% (inactive) | -1.79% | -0.215%

Row | Compound | GFP signal change (wild-type ribosome) | OD600 change | RFP signal change
18 | CCN(CC)C(=O)Oc1ccc(Br)cc1C(=O)Nc1ccc(F)c(Cl)c1 | -28% (active) | -13.7% | -1.17%
19 | Cc1cccc(CS(=O)(=O)c2ncc(Cl)c(C(=O)Nc3ccc(F)cc3)n2)c1 | 6.16% (inactive) | 2.7% | -4.49%
20 | CCNC(=O)[C@@H]1[C@@H](CO)[C@@H]2Cn3c(ccc(-c4ccncc4)c3=O)[C@@H]2N1Cc1cc(F)ccc1F | 2.37% (inactive) | 8.82% | 1.07%
21 | CCOC(=O)C1(C)NC(c2ccco2)C2C(=O)N(c3ccccc3)C(=O)C21 (centres undefined) | 7.82% (inactive) | 18.6% | 3.41%
22 | C[C@H](CO)N1C[C@H](C)[C@H](CN(C)S(=O)(=O)c2cccs2)Oc2c(NS(=O)(=O)c3ccc(Cl)cc3)cccc2C1=O | -5.17% (inactive) | -6.49% | 3.43%
23 | O=C(Cc1cccc2ccccc12)NNC(=O)Nc1ccc(Cl)cc1 | -29.7% (active) | -2% | -3.61%
24 | C[C@H]1CN([C@@H](C)CO)C(=O)CCCn2nncc2CO[C@@H]1CN(C)C(=O)Nc1ccc(N2CCN(C)CC2)cc1 | 22.4% (inactive) and -1.77% (inactive) | 13.6% and 7.97% | 3.72% and -0.742%
25 | C[C@H]1CN([C@@H](C)CO)S(=O)(=O)c2ccc(-c3cncnc3)cc2O[C@H]1CN(C)Cc1ccncc1 | 0.29% (inactive) | 1.07% | 0.44%
26 | Cc1nn(-c2ccccc2)c(C)c1/C=C/C(=O)OC(C)C(N)=O (centres undefined) | 0.439% (inactive) | -2.9% | -0.31%
27 | COc1ccccc1S(=O)(=O)N[C@@H]1CC[C@H](CCn2cc(C3CCCC3)nn2)O[C@H]1CO | 1.1% (inactive) | 3.92% | -3.27%
28 | C/C=C/c1cccc(-c2nc(C(=O)NCCN3CCCC3)cc3c2[C@@H](CCO)N([S@](=O)C(C)(C)C)C3)c1 | 6.3% (inactive) | -2.18% | -0.457%
29 | O=C(C[C@@H]1CC[C@@H](NC(=O)Nc2ccc(F)cc2)[C@H](CO)O1)NCCN1CCCC1 | 0.52% (inactive) | 4.7% | -1.57%
30 | CC(C)C[C@H](NC(=O)N1CCn2c1nc1ccccc12)C(=O)NC1CC1 | 0.495% (inactive) | 2.23% | -1.23%
31 | O=C(Nc1ccc(Cl)cc1)C1c2cccc[n+]2CC(=O)N1Cc1ccc2c(c1)OCO2 (centres undefined) | 4.36% (inactive) | 0.665% | -2.94%
32 | COc1ccccc1OCCNc1cc(N2CCOCC2)ccc1[N+](=O)[O-] | -27.3% (active) | -18.1% | -0.933%
33 | CSCC[C@H](NC(=O)N1CCn2c1nc1ccccc12)C(=O)NCc1ccc2c(c1)OCO2 | -1.83% (inactive) | -3.03% | 3.82%
